Data from PubChem BioAssay AID1159580 (chemical genetic matrix, 2015).
Out of some 5,500 compounds screened, about 2,000 (36%) were called active. Inconclusive results (about 18%) are left out. Cut-off read from the data, not from the text of the source: active = normalized growth mostly below about 0.91 (no sharp cut-off); inconclusive = no clear call, values can overlap the other calls; inactive = mostly above about 0.92. This is one part of the list.

Experiment: chemical genetic growth profiling, strain panel (AID 1159580);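 note: tested at 20 µM; growth read once vehicle control cultures reached saturation at 30 °C; 1 = growth at the plate median or of vehicle wells; lower values mean less growth of the strain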
Conditions: growth OD

Measured: normalized growth

C[C@]12CCC3C(CC[C@H]4C[C@H](OS(=O)(=O)O)CC[C@]34C)C1CCC2=O (some centres undefined)
inactive: S. cerevisiae deletion strains, locus YAL021C, strain ccr4, stronger effect = lower value 1.02 | S. cerevisiae deletion strains, locus YAL026C, strain drs2, stronger effect = lower value 1.05 | S. cerevisiae deletion strains, locus YAL030W, strain snc1, stronger effect = lower value 1.05 | S. cerevisiae deletion strains, locus YBL061C, strain skt5, stronger effect = lower value 1.05 | S. cerevisiae deletion strains, locus YBR009C, strain hhf1, stronger effect = lower value 1.06 | S. cerevisiae deletion strains, locus YBR023C, strain chs3, stronger effect = lower value 1.05 | S. cerevisiae deletion strains, locus YBR171W, strain sec66, stronger effect = lower value 1.08 | S. cerevisiae deletion strains, locus YBR231C, strain swc5, stronger effect = lower value 1.06 | S. cerevisiae deletion strains, locus YBR279W, strain paf1, stronger effect = lower value 1.03 | S. cerevisiae deletion strains, locus YCL011C, strain gbp2, stronger effect = lower value 1.05 | S. cerevisiae deletion strains, locus YCL016C, strain dcc1, stronger effect = lower value 1.04 | S. cerevisiae deletion strains, locus YCL061C, strain MRC1, stronger effect = lower value 1.05 | S. cerevisiae deletion strains, locus YCL069W, strain vba3, stronger effect = lower value 1.04 | S. cerevisiae deletion strains, locus YCR088W, strain abp1, stronger effect = lower value 1.04 | S. cerevisiae deletion strains, locus YDL005C, strain med2, stronger effect = lower value 1.06 | S. cerevisiae deletion strains, locus YDL040C, strain nat1, stronger effect = lower value 1.04 | S. cerevisiae deletion strains, locus YDR001C, strain nth1, stronger effect = lower value 1.04 | S. cerevisiae deletion strains, locus YDR069C, strain doa4, stronger effect = lower value 1.05 | S. cerevisiae deletion strains, locus YDR137W, strain rgp1, stronger effect = lower value 1.05 | S. cerevisiae deletion strains, locus YDR159W, strain sac3, stronger effect = lower value 1.08 | S. cerevisiae deletion strains, locus YDR195W, strain ref2 1.06 | S. cerevisiae deletion strains, locus YDR297W, strain sur2, stronger effect = lower value 1.05 | S. cerevisiae deletion strains, locus YDR334W, strain swr1, stronger effect = lower value 1.05 | S. cerevisiae deletion strains, locus YDR335W, strain msn5, stronger effect = lower value 1.04 | S. cerevisiae deletion strains, locus YDR392W, strain spt3, stronger effect = lower value 1.07 | S. cerevisiae deletion strains, locus YEL003W, strain gim4, stronger effect = lower value 1.03 | S. cerevisiae deletion strains, locus YEL037C, strain rad23, stronger effect = lower value 1.04 | S. cerevisiae deletion strains, locus YEL061C, strain CIN8 (second series), stronger effect = lower value 1.05 | S. cerevisiae deletion strains, locus YER015W, strain faa2, stronger effect = lower value 1.05 | S. cerevisiae deletion strains, locus YER016W, strain bim1, stronger effect = lower value 1.04 | S. cerevisiae deletion strains, locus YER111C, strain swi4, stronger effect = lower value 1.06 | S. cerevisiae deletion strains, locus YER155C, strain BEM2 (second series), stronger effect = lower value 1.06 | S. cerevisiae deletion strains, locus YFR010W, strain ubp6, stronger effect = lower value 1.05 | S. cerevisiae deletion strains, locus YGL167C, strain pmr1, stronger effect = lower value 1.06 | S. cerevisiae deletion strains, locus YGL173C, strain kem1, stronger effect = lower value 1.04 | S. cerevisiae deletion strains, locus YGL227W, strain vid30, stronger effect = lower value 1.05 | S. cerevisiae deletion strains, locus YGL240W, strain doc1, stronger effect = lower value 1.04 | S. cerevisiae deletion strains, locus YGL253W, strain hxk2, stronger effect = lower value 1.04 | S. cerevisiae deletion strains, locus YHR013C, strain ard1, stronger effect = lower value 1.12 | S. cerevisiae deletion strains, locus YHR027C, strain rpn1, stronger effect = lower value 1.05 | S. cerevisiae deletion strains, locus YHR142W, strain chs7, stronger effect = lower value 1.05 | S. cerevisiae deletion strains, locus YJL092W, strain hpr5, stronger effect = lower value 1.05 | S. cerevisiae deletion strains, locus YJL095W, strain BCK1 (second series), stronger effect = lower value 1.04 | S. cerevisiae deletion strains, locus YJL115W, strain asf1, stronger effect = lower value 1.06 | S. cerevisiae deletion strains, locus YJL129C, strain trk1, stronger effect = lower value 1.11 | S. cerevisiae deletion strains, locus YJL154C, strain vps35, stronger effect = lower value 1.04 | S. cerevisiae deletion strains, locus YJL164C, strain tpk1, stronger effect = lower value 1.05 | S. cerevisiae deletion strains, locus YJL166W, strain qcr8, stronger effect = lower value 1.05 | S. cerevisiae deletion strains, locus YJL187C, strain SWE1, stronger effect = lower value 1.05 | S. cerevisiae deletion strains, locus YKL160W, strain elf1, stronger effect = lower value 1.03 | S. cerevisiae deletion strains, locus YKR026C, strain gcn3, stronger effect = lower value 1.06 | S. cerevisiae deletion strains, locus YKR091W, strain srl3, stronger effect = lower value 1.04 | S. cerevisiae deletion strains, locus YLL001W, strain dnm1, stronger effect = lower value 1.05 | S. cerevisiae deletion strains, locus YLL026W, stronger effect = lower value 1.05 | S. cerevisiae deletion strains, locus YLL041C, strain sdh2, stronger effect = lower value 1.05 | S. cerevisiae deletion strains, locus YLR027C, strain aat2, stronger effect = lower value 1.05 | S. cerevisiae deletion strains, locus YLR221C, strain rsa3, stronger effect = lower value 1.05 | S. cerevisiae deletion strains, locus YLR258W, strain gsy2, stronger effect = lower value 1.06 | S. cerevisiae deletion strains, locus YLR262C, strain YPT6 (second series), stronger effect = lower value 1.04 | S. cerevisiae deletion strains, locus YLR320W, strain mms22, stronger effect = lower value 1.06 | S. cerevisiae deletion strains, locus YLR342W, strain FKS1, stronger effect = lower value 1.06 | S. cerevisiae deletion strains, locus YLR357W, strain rsc2, stronger effect = lower value 1.06 | S. cerevisiae deletion strains, locus YLR370C, strain arc18, stronger effect = lower value 1.05 | S. cerevisiae deletion strains, locus YLR384C, strain iki3, stronger effect = lower value 1.05 | S. cerevisiae deletion strains, locus YML120C, strain ndi1, stronger effect = lower value 1.05 | S. cerevisiae deletion strains, locus YMR058W, strain fet3, stronger effect = lower value 1.04 | S. cerevisiae deletion strains, locus YMR125W, strain sto1, stronger effect = lower value 1.05 | S. cerevisiae deletion strains, locus YMR129W, stronger effect = lower value 1.05 | S. cerevisiae deletion strains, locus YMR205C, strain PFK2, stronger effect = lower value 1.07 | S. cerevisiae deletion strains, locus YMR231W, strain pep5, stronger effect = lower value 1.03 | S. cerevisiae deletion strains, locus YNL071W, strain lat1, stronger effect = lower value 1.05 | S. cerevisiae deletion strains, locus YNL209W, strain ssb2, stronger effect = lower value 1.04 | S. cerevisiae deletion strains, locus YNL248C, strain rpa49, stronger effect = lower value 1.04 | S. cerevisiae deletion strains, locus YNL322C, strain KRE1 (second series), stronger effect = lower value 1.04 | S. cerevisiae deletion strains, locus YNR049C, strain mso1, stronger effect = lower value 1.05 | S. cerevisiae deletion strains, locus YOR001W, strain rrp6, stronger effect = lower value 1.04 | S. cerevisiae deletion strains, locus YOR070C, strain gyp1, stronger effect = lower value 1.06 | S. cerevisiae deletion strains, locus YOR080W, strain dia2, stronger effect = lower value 1.07 | S. cerevisiae deletion strains, locus YOR083W, strain WHI5, stronger effect = lower value 1.04 | S. cerevisiae deletion strains, locus YOR106W, strain vam3, stronger effect = lower value 1.03 | S. cerevisiae deletion strains, locus YOR270C, strain vph1, stronger effect = lower value 1.1 | S. cerevisiae deletion strains, locus YOR290C, strain snf2, stronger effect = lower value 1.04 | S. cerevisiae deletion strains, locus YPL051W, strain arl3, stronger effect = lower value 1.05 | S. cerevisiae deletion strains, locus YPL078C, strain atp4, stronger effect = lower value 1.03 | S. cerevisiae deletion strains, locus YPL106C, strain sse1, stronger effect = lower value 1.1 | S. cerevisiae deletion strains, locus YPL240C, strain hsp82, stronger effect = lower value 1.04
active: S. cerevisiae deletion strains, locus YOR265W, strain rbl2, stronger effect = lower value 1.08 [resistant]

CC(=O)OCC(=O)[C@@]1(O)CCC2C3CC[C@@H]4C[C@H](OC(C)=O)CC[C@]4(C)C3C(=O)C[C@@]21C (some centres undefined)
inactive: S. cerevisiae deletion strains, locus YBR021W, strain FUR4, stronger effect = lower value 0.972 | S. cerevisiae deletion strains, locus YBR229C, strain ROT2, stronger effect = lower value 0.997 | S. cerevisiae deletion strains, locus YCL029C, strain bik1, stronger effect = lower value 1.03 | S. cerevisiae deletion strains, locus YDL035C, strain GPR1, stronger effect = lower value 0.989 | S. cerevisiae deletion strains, locus YDL074C, strain BRE1, stronger effect = lower value 0.993 | S. cerevisiae deletion strains, locus YDL101C, strain DUN1, stronger effect = lower value 1.01 | S. cerevisiae deletion strains, locus YDL185W, strain tfp1, stronger effect = lower value 1.02 | S. cerevisiae deletion strains, locus YDL192W, strain arf1, stronger effect = lower value 1.01 | S. cerevisiae deletion strains, locus YDR101C, strain arx1, stronger effect = lower value 1.01 | S. cerevisiae deletion strains, locus YDR150W, strain NUM1, stronger effect = lower value 0.994 | S. cerevisiae deletion strains, locus YDR162C, strain NBP2, stronger effect = lower value 0.987 | S. cerevisiae deletion strains, locus YDR318W, strain mcm21, stronger effect = lower value 1 | S. cerevisiae deletion strains, locus YDR388W, stronger effect = lower value 1.01 | S. cerevisiae deletion strains, locus YDR502C, strain sam2, stronger effect = lower value 1 | S. cerevisiae deletion strains, locus YEL061C, strain CIN8, stronger effect = lower value 0.971 | S. cerevisiae deletion strains, locus YER110C, stronger effect = lower value 1.01 | S. cerevisiae deletion strains, locus YER155C, strain BEM2, stronger effect = lower value 0.994 | S. cerevisiae deletion strains, locus YER167W, strain BCK2, stronger effect = lower value 0.961 | S. cerevisiae deletion strains, locus YGL078C, strain dbp3, stronger effect = lower value 1 | S. cerevisiae deletion strains, locus YGL086W, strain mad1, stronger effect = lower value 1.01 | S. cerevisiae deletion strains, locus YGL248W, strain PDE1, stronger effect = lower value 1.01 | S. cerevisiae deletion strains, locus YGR135W, strain pre9, stronger effect = lower value 1 | S. cerevisiae deletion strains, locus YGR252W, strain gcn5, stronger effect = lower value 0.991 | S. cerevisiae deletion strains, locus YHR030C, strain SLT2, stronger effect = lower value 1 | S. cerevisiae deletion strains, locus YHR079C, strain IRE1 (second series), stronger effect = lower value 1.01 | S. cerevisiae deletion strains, locus YHR094C, strain hxt1, stronger effect = lower value 1.01 | S. cerevisiae deletion strains, locus YHR129C, strain ARP1, stronger effect = lower value 0.996 | S. cerevisiae deletion strains, locus YHR200W, strain rpn10, stronger effect = lower value 1.02 | S. cerevisiae deletion strains, locus YIL066C, strain RNR3, stronger effect = lower value 1 | S. cerevisiae deletion strains, locus YIL073C, strain SPO22, stronger effect = lower value 1.05 | S. cerevisiae deletion strains, locus YIL125W, strain kgd1, stronger effect = lower value 1 | S. cerevisiae deletion strains, locus YIR030C, strain dcg1, stronger effect = lower value 0.999 | S. cerevisiae deletion strains, locus YJL095W, strain BCK1, stronger effect = lower value 1 | S. cerevisiae deletion strains, locus YJL134W, strain LCB3, stronger effect = lower value 1 | S. cerevisiae deletion strains, locus YJL168C, strain set2, stronger effect = lower value 1.01 | S. cerevisiae deletion strains, locus YJL187C, strain SWE1 (second series), stronger effect = lower value 0.999 | S. cerevisiae deletion strains, locus YJR043C, strain POL32, stronger effect = lower value 0.995 | S. cerevisiae deletion strains, locus YKL009W, strain mrt4, stronger effect = lower value 0.988 | S. cerevisiae deletion strains, locus YKL068W, stronger effect = lower value 1.01 | S. cerevisiae deletion strains, locus YKL085W, strain MDH1 (second series), stronger effect = lower value 1.01 | S. cerevisiae deletion strains, locus YKL085W, strain MDH1, stronger effect = lower value 1.01 | S. cerevisiae deletion strains, locus YKL190W, strain CNB1, stronger effect = lower value 0.997 | S. cerevisiae deletion strains, locus YKR001C, strain vps1, stronger effect = lower value 1.01 | S. cerevisiae deletion strains, locus YLR039C, strain RIC1, stronger effect = lower value 1.02 | S. cerevisiae deletion strains, locus YLR058C, strain SHM2, stronger effect = lower value 0.993 | S. cerevisiae deletion strains, locus YLR102C, strain apc9, stronger effect = lower value 1.01 | S. cerevisiae deletion strains, locus YLR262C, strain YPT6, stronger effect = lower value 1.03 | S. cerevisiae deletion strains, locus YLR268W, strain sec22, stronger effect = lower value 1.03 | S. cerevisiae deletion strains, locus YLR330W, strain CHS5, stronger effect = lower value 1 | S. cerevisiae deletion strains, locus YLR342W, strain FKS1 (second series), stronger effect = lower value 1.01 | S. cerevisiae deletion strains, locus YLR371W, strain rom2, stronger effect = lower value 1 | S. cerevisiae deletion strains, locus YLR418C, strain cdc73, stronger effect = lower value 1.01 | S. cerevisiae deletion strains, locus YML016C, strain PPZ1, stronger effect = lower value 1.01 | S. cerevisiae deletion strains, locus YML032C, strain rad52, stronger effect = lower value 1 | S. cerevisiae deletion strains, locus YML124C, strain tub3, stronger effect = lower value 1.01 | S. cerevisiae deletion strains, locus YMR078C, strain ctf18, stronger effect = lower value 1.02 | S. cerevisiae deletion strains, locus YMR223W, strain ubp8, stronger effect = lower value 1.02 | S. cerevisiae deletion strains, locus YMR263W, strain SAP30, stronger effect = lower value 0.995 | S. cerevisiae deletion strains, locus YMR307W, strain GAS1, stronger effect = lower value 0.99 | S. cerevisiae deletion strains, locus YNL067W, strain RPL9B, stronger effect = lower value 1 | S. cerevisiae deletion strains, locus YNL153C, strain GIM3, stronger effect = lower value 1 | S. cerevisiae deletion strains, locus YNL233W, strain BNI4, stronger effect = lower value 0.995 | S. cerevisiae deletion strains, locus YNL250W, strain rad50, stronger effect = lower value 1.02 | S. cerevisiae deletion strains, locus YNL271C, strain bni1, stronger effect = lower value 1.01 | S. cerevisiae deletion strains, locus YNL298W, strain CLA4, stronger effect = lower value 1.01 | S. cerevisiae deletion strains, locus YNL307C, strain MCK1, stronger effect = lower value 1.02 | S. cerevisiae deletion strains, locus YNL322C, strain KRE1, stronger effect = lower value 0.998 | S. cerevisiae deletion strains, locus YNR052C, strain pop2, stronger effect = lower value 1.01 | S. cerevisiae deletion strains, locus YOL012C, strain htz1 1 | S. cerevisiae deletion strains, locus YOL147C, strain pex11, stronger effect = lower value 1.01 | S. cerevisiae deletion strains, locus YOR061W, strain CKA2, stronger effect = lower value 1.01 | S. cerevisiae deletion strains, locus YOR069W, strain VPS5, stronger effect = lower value 0.996 | S. cerevisiae deletion strains, locus YOR136W, strain idh2, stronger effect = lower value 1.02 | S. cerevisiae deletion strains, locus YOR144C, strain elg1, stronger effect = lower value 1.02 | S. cerevisiae deletion strains, locus YOR184W, strain ser1, stronger effect = lower value 1.01 | S. cerevisiae deletion strains, locus YOR316C, strain cot1, stronger effect = lower value 1.01 | S. cerevisiae deletion strains, locus YPR119W, strain clb2, stronger effect = lower value 1 | S. cerevisiae deletion strains, locus YPR141C, strain kar3, stronger effect = lower value 1.02 | S. cerevisiae deletion strains, locus YPR163C, strain tif3, stronger effect = lower value 1.02 | S. cerevisiae deletion strains, locus YPR167C, strain met16, stronger effect = lower value 1.02 | S. cerevisiae deletion strains, strain wtn01, stronger effect = lower value 1.02 | S. cerevisiae strains, strain wild type, stronger effect = lower value 0.986
